# Laboratory results published in the supplement of paper PMC8728848.
# The full list was thinned out, with the strongest signals kept by preference.
# B1: Pwp4 (Candida glabrata) (protein)
# chain: MGSSHHHHHHSSGLVPRGSHMASVGNPITVSNVCSFPKNWHRTAGFRALTARLGIGIQSDSYKELLNYPGTFQLTTQQSSTTKPNFQISGLVGNIYGLTIVPSYLLVELTGYFVPPVSGEYTFSLEGSDDAAIIFIANPSTFKCGHVEDWPTAYDNDVTVTESIHATRTIYMIEGVAYPIRIAYYNGLSLGKLQASFTDPEGVKRVDWNGYIWRYDSCDTCSYV
# Assays:
# Assay in all cases: glycan array binding signal (z-score within array); higher = stronger binding
# Settings in all cases: glycan notation: IUPAC condensed, linker removed
# [1] = biological target: GlcNAc6S(b1-3)Gal(b1-4)GlcNAc
# Summary of the method: (§1)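 Glycan array binding is given as a within-array Z-score, which can be read as non-binding when negative. The arrays, 3228 of them, came from the Consortium for Functional Glycomics database and were retained only where the protein sequence was available. Z-scores were averaged across arrays of the same protein sequence at different concentrations or buffers and across linkers.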
# [2] = biological target: Man(a1-2)Man(a1-2)Man(a1-6)[Man(a1-3)]Man
# Summary of the method: as §1
# Man(b1-4)GlcNAc = biological target: Man(b1-4)GlcNAc
# Summary of the method: as §1
# [3] = biological target: Neu5Ac(a2-3)Gal(b1-3)GalNAc(b1-4)[Neu5Ac(a2-3)]Gal(b1-4)Glc
# Summary of the method: as §1
# [4] = biological target: Neu5Ac(a2-3)Gal(b1-3)[GlcNAc(b1-6)]GalNAc
# Summary of the method: as §1
# [5] = biological target: Neu5Ac(a2-3)Gal(b1-3)[Neu5Ac(a2-6)]GalNAc
# Summary of the method: as §1
# [6] = biological target: Neu5Ac(a2-3)Gal(b1-3)]Neu5Ac(a2-3)Gal(b1-4)]GlcNAc
# Summary of the method: as §1
# [7] = biological target: Neu5Ac(a2-3)Gal(b1-4)GlcNAc(b1-2)Man
# Summary of the method: as §1
# [8] = biological target: Neu5Ac(a2-3)Gal(b1-4)GlcNAc(b1-2)Man(a1-3)[Neu5Ac(a2-3)Gal(b1-4)GlcNAc(b1-2)Man(a1-6)]Man(b1-4)GlcNAc(b1-4)[Fuc(a1-6)]GlcNAc
# Summary of the method: as §1
# [9] = biological target: Neu5Ac(a2-3)Gal(b1-4)GlcNAc(b1-2)Man(a1-3)[Neu5Ac(a2-6)Gal(b1-4)GlcNAc(b1-2)Man(a1-6)]Man(b1-4)GlcNAc(b1-4)GlcNAc
# Summary of the method: as §1
# [10] = biological target: Neu5Ac(a2-3)Gal(b1-4)GlcNAc(b1-2)[Neu5Ac(a2-3)Gal(b1-4)GlcNAc(b1-6)]Man(a1-6)[Neu5Ac(a2-3)Gal(b1-4)GlcNAc(b1-2)Man(a1-3)][GlcNAc(b1-4)]Man(b1-4)GlcNAc(b1-4)GlcNAc
# Summary of the method: as §1
# [11] = biological target: Neu5Ac(a2-3)Gal(b1-4)GlcNAc(b1-3)Gal(b1-4)[Fuc(a1-3)]GlcNAc
# Summary of the method: as §1
# Neu5Ac(a2-6)Gal = biological target: Neu5Ac(a2-6)Gal
# Summary of the method: as §1
# [12] = biological target: Neu5Ac(a2-6)Gal(b1-4)GlcNAc(b1-2)Man(a1-3)[Gal(b1-4)GlcNAc(b1-2)Man(a1-6)]Man(b1-4)GlcNAc(b1-4)GlcNAc
# Summary of the method: as §1
# [13] = biological target: Neu5Ac(a2-6)Gal(b1-4)GlcNAc(b1-3)Gal(b1-4)[Fuc(a1-3)]GlcNAc(b1-3)Gal(b1-4)[Fuc(a1-3)]GlcNAc
# Summary of the method: as §1
# [14] = biological target: Neu5Ac(a2-6)Gal(b1-4)GlcNAc6S
# Summary of the method: as §1
# [15] = biological target: Neu5Ac(a2-8)Neu5Ac(a2-3)Gal(b1-3)GalNAc(b1-4)[Neu5Ac(a2-3)]Gal(b1-4)Glc
# Summary of the method: as §1
binder,measurement,setting,value
B1,glycan array binding signal (z-score),[1],-0.195
same,glycan array binding signal (z-score),[2],-0.597
same,glycan array binding signal (z-score),Man(b1-4)GlcNAc,-0.403
same,glycan array binding signal (z-score),[3],-0.275
same,glycan array binding signal (z-score),[4],3.89
same,glycan array binding signal (z-score),[5],-0.221
same,glycan array binding signal (z-score),[6],-0.455
same,glycan array binding signal (z-score),[7],-0.174
same,glycan array binding signal (z-score),[8],1.34
same,glycan array binding signal (z-score),[9],0.37
same,glycan array binding signal (z-score),[10],9.42
same,glycan array binding signal (z-score),[11],-0.414
same,glycan array binding signal (z-score),Neu5Ac(a2-6)Gal,0.575
same,glycan array binding signal (z-score),[12],1.01
same,glycan array binding signal (z-score),[13],-0.388
same,glycan array binding signal (z-score),[14],-0.336
same,glycan array binding signal (z-score),[15],-0.601
